In the OligoGym collection:

Target: VGLL2
Experiment: pooled miR-30 sensor sort-seq; sequence = guide strand
Conditions: shRNA
Note: reference of the scale not given here.

Row | Sequence | sensor-assay potency score (higher = more potent)
1 | TAACAAAATAATTCACATCAGC | -0.803
2 | TTCTCTACCACAGTCTTAGATG | -1.22
3 | TACTTCTCTACCACAGTCTTAG | -0.503
4 | TAAGTGAAGAGGACGCAGCGGG | -0.197
5 | TTGGATTTGCTCTTTCAGCAGC | -0.344
6 | TAAAATCTGACAGTAGTAGTGC | 0.941
7 | TTGTCTAACAACAGCTGCATTT | -1.41
8 | TTGACTTCTCTTTACTTCTCTA | -0.415
9 | TTACTTCTCTACCACAGTCTTA | -0.551

Target: VIPR2
Experiment: as above
Conditions: shRNA

Row | Sequence | sensor-assay potency score (higher = more potent)
10 | TAAAACGTGATCTTGCTCTCAT | 1.2
11 | TTTGCTGTAAAAATTGCTGAAG | -0.647
12 | TCTTGTACTGAGACTGGTCGTT | -0.0864
13 | TTCAGGTGGATGTAATTCCTGG | -0.512
14 | TAGTGGACGCCGAACAGCGGGA | -0.939
15 | TTTGAGACCTCAGAAGCTCTGC | 0.397
16 | TTTCGCTTCAGCTCGCACTGCA | 0.156
17 | TTGCTGAAGACTTTTGGGCAGG | -1.06
18 | TCTGGGAACGTCTCTGACCATC | -1.08
19 | TTGACCAGCACTGAGATGGCTC | -0.324
20 | TTTTGCTTATGTTTCCTGCTTT | 0.362
21 | TTCACCAGAATATAAAACGTGA | -0.447

Target: VKORC1
Experiment: as above
Conditions: shRNA

Row | Sequence | sensor-assay potency score (higher = more potent)
22 | ATAGCATAGGTGGTGATACAAA | -1.7
23 | TCACGTTGATAGCATAGGTGGT | -0.749
24 | TTGATTGAGGATGCTGTCCTGT | 0.167
25 | ATAGGTGGTGATACAAACAATG | -1.33
26 | TAGAGCACGAAGAACAGGATCC | -0.705
27 | TAGAGCGAGAGCACTAAGCCCG | -0.598
28 | TTGGACCTTCCGGAAACTGAGC | -1.21
29 | AGCACGAAGAACAGGATCCAGG | -2.45
30 | TTGATAGCATAGGTGGTGATAC | -0.976
31 | AACAATGCAGAAATCATAGAGC | -0.667
32 | TAGGTGGTGATACAAACAATGC | -1.84
33 | TCATAGAGCACGAAGAACAGGA | 0.298

Target: VN1R2
Experiment: as above
Conditions: shRNA

Row | Sequence | sensor-assay potency score (higher = more potent)
34 | TTCTTTGTGATGTTGTTGTTGC | -0.241
35 | TTATTGGATACAAAGCAGGAGA | -0.969
36 | TTTACTTTCATCTCTGCCCACC | -1.01
37 | TTGGGGTAGAGATTGTTCCTAC | -0.232
38 | TAACATAATGCAAAGGTGCTCA | -0.437
39 | TTTGGTGGGTTTCTCTCCGTGT | -0.0937
40 | TTTTACTTTCATCTCTGCCCAC | -0.563
